The full ranking holds about 33,000 sequences; the median of “E-score (-0.5 to 0.5)” is about -0.016, and the highest 2% start at about 0.32. The sample as a whole holds a higher share of the highest values than the screen did.
molecular target: T1, Stp1 (UniProt B3LFK1); assay: PBM E-score (8-mer binding enrichment) (E-score (-0.5 to 0.5)); higher = stronger / more preferred TF binding; conditions: protein concentration: 200 nM; construct: GST-full length
T1 sequence: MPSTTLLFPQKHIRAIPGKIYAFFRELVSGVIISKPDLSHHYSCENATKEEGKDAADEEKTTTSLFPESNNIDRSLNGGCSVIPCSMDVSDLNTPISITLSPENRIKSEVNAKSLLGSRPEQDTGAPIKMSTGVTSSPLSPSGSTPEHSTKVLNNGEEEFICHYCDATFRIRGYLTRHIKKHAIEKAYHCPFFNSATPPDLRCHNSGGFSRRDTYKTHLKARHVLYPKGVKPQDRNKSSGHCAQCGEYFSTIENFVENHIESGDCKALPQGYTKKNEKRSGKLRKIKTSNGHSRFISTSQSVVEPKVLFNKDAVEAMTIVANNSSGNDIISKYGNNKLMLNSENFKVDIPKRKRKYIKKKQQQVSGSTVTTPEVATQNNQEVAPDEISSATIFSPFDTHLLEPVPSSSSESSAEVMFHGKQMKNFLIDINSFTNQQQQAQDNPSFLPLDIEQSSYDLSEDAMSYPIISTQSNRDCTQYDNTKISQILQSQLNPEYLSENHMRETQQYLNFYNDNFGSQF
How it was run: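 Detection of bound protein used fluorescent anti-GST, with scans normalised by masliner. The proteins were GST-tagged yeast transcription factors applied at about 100-200 nM to universal all-10-mer Agilent arrays made double-stranded by primer extension. Each ungapped eight-base word, pooled with its reverse complement, was scored with an E-score from the Universal PBM Analysis Suite.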

Row | Sequence | PBM E-score
1 | AAGCCGCC | 0.177
2 | GATGGTCC | -0.219
3 | CGCGCGAA | 0.129
4 | CTGAAAGC | 0.0435
5 | GCGGCCAA | 0.161
6 | CAGGATTC | -0.173
7 | GCGGCAGC | 0.334
8 | GATTGTCC | -0.0756
9 | CAAAGGCG | 0.129
10 | GTACGGCA | 0.48
11 | GCCGCAAC | 0.366
12 | GGGCGCAC | -0.0463
13 | CGTGGCAG | 0.239
14 | AAGGCAAT | 0.253
15 | AGCTAACC | -0.159
16 | ATATATAG | 0.318
17 | AGCCGCAC | 0.42
18 | GCCGCAGA | 0.372
19 | ATGCTATC | -0.218
20 | GGGCGCGA | 0.28
21 | CGCACGCA | -0.00526
22 | CCGCCGAG | 0.083
23 | CTGCGAAG | -0.175
24 | CGACAGGC | -0.0711
25 | CCGTGCCA | 0.35
26 | AAAGCGGG | -0.19

Row | Sequence | PBM E-score
27 | ACCGCGAT | 0.0376
28 | ACGCCGTC | 0.41
29 | AGACATTC | -0.19
30 | ACGCCTCG | 0.381
31 | CCCTAAAC | -0.193
32 | CCAGCCGC | 0.125
33 | CCCGTTTA | 0.185
34 | ACTTTTTA | 0.157
35 | CTGCCGCA | 0.347
36 | GGGGCACC | 0.0924
37 | CGCCCGTA | -0.183
38 | ATATCGCC | 0.322
39 | ACCACGGA | -0.0752
40 | CGGCGTTA | 0.454
41 | ACTGCCGG | 0.0822
42 | CTGCGCCA | 0.106
43 | TCCTCTAA | -0.222
44 | ACCGCGCC | 0.3
45 | AAAGCCTC | 0.204
46 | ATTTGCCC | 0.109
47 | AGGGTCAT | -0.233
48 | ATGTGCCA | 0.137
49 | GAAGGCAC | 0.368
50 | AGCCGCAT | 0.452
51 | AGTATTGA | 0.0696
52 | TATTAGCA | 0.0213

Row | Sequence | PBM E-score
53 | GTCGACTA | 0.157
54 | AGCCAGGC | -0.101
55 | CGGCACTA | 0.446
56 | TCGCCGCA | 0.448
57 | CGGCTCCA | 0.425
58 | AGGTGCCC | -0.0256
59 | AGTTGGGG | -0.209
60 | CGGCATCA | 0.438
61 | GAGGAGGC | 0.00167
62 | CGAGGAGA | -0.162
63 | AAAGGCGG | 0.111
64 | CCATGGCA | 0.0885
65 | AAGGCTCG | -0.0294
66 | AGGTGGCA | 0.218
67 | CGGCACAA | 0.405
68 | GTGGTCTA | -0.307
69 | CGATGCCG | 0.415
70 | CTGCCTGA | -0.0731
71 | AAATTTCT | -0.0455
72 | TGCACTAA | 0.109
73 | AAAGTCGA | -0.15
74 | ATTCGAAT | 0.0494
75 | CTACGGTA | -0.146
76 | GCTAAAGA | 0.0376
77 | CTCCGTGC | 0.228
78 | GAGGCCCC | -0.125

Row | Sequence | PBM E-score
79 | ATTCTCAC | 0.0144
80 | ATACGGGC | -0.0186
81 | AAGAAGCC | 0.232
82 | CGGCGCAG | 0.428
83 | ACAATCAT | -0.00872
84 | CCTGCACC | -0.271
85 | ATATATTA | 0.329
86 | ACGCGCGC | 0.289
87 | ACAAGATG | -0.052
88 | AGGGTAAC | -0.165
89 | AGCGCCGA | 0.321
90 | CTCCGCGC | 0.227
91 | CCGTATGA | 0.337
92 | CGCCTCGC | 0.394
93 | AGCGCCCG | -0.00709
94 | CCGCCGCC | 0.194
95 | ATGCGGTA | 0.0546
96 | AACTCAGA | 0.183
97 | CCTACGCC | -0.0289
98 | ACAGGGCG | 0.351
99 | AATAGAGG | -0.00072
100 | CACCTATG | -0.108
101 | GAGGCAGC | 0.0343
102 | GGGTTCCA | -0.286
103 | CCCCGTAG | -0.0863
104 | AAGCGGCG | 0.458

Row | Sequence | PBM E-score
105 | CAGTCAAC | -0.139
106 | AAGCCGCT | 0.265
107 | CATGCCGC | 0.427
108 | CAGAACGA | 0.00724
109 | CTCGAAAG | -0.053
110 | CTGCGCGC | 0.269
111 | CCGGCGGC | 0.152
112 | CGCCTTGC | 0.35
113 | CTAGCCGC | 0.395
114 | GAGCGGCC | 0.156
115 | CCGCACCG | 0.288
116 | TGTGCCAA | 0.117
117 | AAGGGATA | -0.00219
118 | CGAGTCCG | 0.128
119 | AAGCTGTG | -0.106
120 | GACGCCGA | 0.304
121 | CGAGGCAA | 0.359
122 | AGCCTCGG | -0.0283
123 | CTCGGCAC | 0.3
124 | CCCTATCG | -0.196
125 | AAAGTGCC | 0.201
126 | ACAGTCGG | -0.0418
127 | GAGCCGGA | 0.0514
128 | CTTATGGA | -0.0787
129 | ATGGCATG | 0.22
130 | CTCGGGGC | -0.163

Row | Sequence | PBM E-score
131 | CGCCTTAA | 0.211
132 | GCGGCTCA | 0.461
133 | ACCATCCG | -0.144
134 | GTGTGTTA | 0.029
135 | AATGCACT | 0.109
136 | ACAGCTCT | -0.306
137 | AGTGCCCA | 0.0772
138 | AACCAAAG | 0.0816
139 | TCCGTGCA | 0.258
140 | CACATCGC | -0.115
141 | AGGCACCA | 0.366
142 | GCCGTTGA | 0.383
143 | CCGAACGA | -0.0055
144 | GCACGAAA | 0.326
145 | CACGGCGA | 0.474
146 | ATACGCCG | 0.381
147 | AGGACGGA | -0.161
148 | CACCGCGC | 0.166
149 | ACGTACGC | -0.023
150 | ATGAGGCG | 0.35
151 | ACCGTGCT | -0.133
152 | CTGTCGCA | 0.00593
153 | AAGCGGAA | 0.0259
154 | CAGGCGGC | 0.3
155 | ATCTCCTC | -0.209
156 | CGACGCCA | 0.106

Row | Sequence | PBM E-score
157 | AACCCACT | 0.00826
158 | TAGATCAA | -0.00316
159 | ACGTGTCA | -0.0154
160 | AAACGGAT | 0.259
161 | GCATTTCC | 0.146
162 | GGGGACGA | -0.249
163 | GAGCCGAA | 0.232
164 | CTTCATCA | -0.0498
165 | AGCCGCTA | 0.119
166 | GAAGCGTC | -0.0144
167 | AGATAGTA | 0.0718
168 | ACAAAAGT | 0.0775
169 | TAGTGCAA | 0.0577
170 | GTGAGGCA | 0.367
171 | GTCGGCAA | 0.0611
172 | AGTTATCG | 0.106
173 | ACTGGAAG | -0.2
174 | ATATTCGG | 0.0873
175 | AAAAGGCT | 0.0632
176 | GCGCGAGA | 0.107

From the supplement of paper PMC3334620
